# Test results: PubChem BioAssay (NCI)
# The panel holds about 83,000 compounds, 20% with a hit somewhere; the sample as a whole holds those more often.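 Compound tested at a single concentration for 48 hours in 96-well plates; a percent growth value below 10 was scored as active.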 Values without a mark were called inactive. Active and inactive are the calls of the source.
# Tested on: SN12C renal
# Assay: NCI-60 one-dose screen, 48 h (100 = growth as untreated, 0 = no growth, -100 = all killed)
# Conditions: 10 µM unless noted
row,SMILES,growth
1,NC(=O)c1c(NC(=O)c2ccc(Cl)cc2)sc2c1CCC(=O)C2,71.8%
2,Nc1c(C(=O)Nc2cccc3ncccc23)sc2nc3c(cc12)C(=O)CCC3,60.8%
3,CCOC(=O)c1cn2ncnc(Oc3ccc(NC(=O)NC4CC4)c(F)c3)c2c1C,95.1%
4,CCOC(=O)c1c2c(n3c1NCC3)-c1ccccc1C2=O,98.3%
5,CCCC(O)Cn1ncc(C(=O)OCC)c1NC(=O)NCc1cccc(F)c1 (stereo not given),99.8%
6,O=C(CCC(=O)c1nc2ncccc2[nH]1)NN1C(=O)CSC1c1ccc(Cl)cc1 (stereo not given),97%
7,COc1ccc2nc(Cl)c(/C=C/C(=O)c3ccc(NC(=O)CSc4nnc(-c5ccc(Cl)c(Cl)c5)n4-c4ccccc4)cc3)cc2c1,88.2%
8,CS(=O)(=O)Nc1cncc(-c2ccc3ncnc(Nc4ccc(F)c(Cl)c4)c3c2)c1,33.9%
9,Cc1ccc(-c2nc(C#N)c(S(=O)(=O)NCCO)o2)cc1,81.2%
10,O=C1OCC2=C1C(c1cccc(C(F)(F)F)c1)c1cc3c(cc1N2CCO)OCO3 (stereo not given),46.8%
11,Cc1[nH]c(C(=O)Nc2cccc(OC3CCNCC3)c2)c(Cl)c1Cl,70.3%
12,O=C1/C(=C/c2ccc(Br)cc2)COc2ccc(O)c(O)c21,-41.1% (active)
13,CCN1C(=S)N(CC)C2C1NC(=S)N2/N=C/C=C/c1ccccc1OC (stereo not given),28.5%
14,COc1cc(-c2nc3occn3c2-c2ccnc(NCCCNS(=O)(=O)c3ccccc3)n2)ccc1F,44%
15,O=C(O)c1cccc(N/C=C/C(=O)c2cc3cc(Br)ccc3oc2=O)c1,94.1%
16,N#Cc1c(Nc2ccc(F)cc2)n[nH]c1-c1cccs1,89.5%
17,COc1ccc(C2C(C#N)=C(N)Oc3c2sc2c(Br)cccc32)cc1 (stereo not given),37.3%
18,CCNc1nc(-c2ccc(F)cc2)c(C#N)c(=O)n1C,69.1%
19,CC12CCC(/C(=C/NNc3ccc([N+](=O)[O-])cc3[N+](=O)[O-])C1=O)C2(C)C (stereo not given),73.1%
20,S=c1[nH]c2cc(Cl)ccc2o1,100%

row,SMILES,growth
1,COc1cc2c3c(c1O)-c1ccccc1[C@@H]1OC(=O)N(CC2)[C@H]31,101%
2,CC(C)CSc1oc(-c2ccccc2)nc1S(=O)(=O)c1ccccc1,95%
3,C#CCOc1cccc(-c2ncc3cc(NC(=O)CCl)ccc3n2)c1,-42.5% (active)
4,Cn1c(=O)c2c(nc(NC3=NS(=O)(=O)c4ccccc43)n2Cc2ccccc2)n(C)c1=O,93%
5,COc1cc2c(c(OC)c1OC)C(=O)CC(c1cccc(NC(=O)c3ccccc3Br)c1)O2 (stereo not given),91.5%
6,CC(C)(CO)N(CCO)CCO,99.1%
7,CC(=O)c1c(Nc2ccc(F)c(F)c2F)[nH]c2c(F)cc(F)cc2c1=O,1.04% (active)
8,C#CCOc1ccc2ncnc(Nc3cccc(NC(=O)CCl)c3)c2c1,69.4%
9,COc1ccc(/C=C/C(=O)c2ccc(NC(=O)CSc3nnc(-c4cc(-c5ccccc5)nc5ccccc45)n3-c3ccccc3)cc2)cc1,92.7%
10,CCn1cc(C2=C(c3cn(C)c4ncccc34)C(=O)NC2=O)c2cccnc21,68.5%
11,NNC(=S)N/N=C/c1ccccn1,30%
12,Cc1ccc2nc(Cl)c(Cn3nnnc3SCc3ccccc3)cc2c1,92.8%
13,Clc1nn2c(Cn3cnc4c(NCc5ccccc5)ncnc43)nnc2c2ccccc12,32%
14,CN(C)c1ccc(/C=C2/C=C(c3ccccc3)OC2=O)cc1,107%
15,O=C(CN1C(=O)NC2NC(=O)NC21)N/N=C/c1ccc(Cl)cc1Cl (stereo not given),104%
16,COc1cccc(Nc2ccnc3[nH]c4ccc([N+](=O)[O-])cc4c23)c1,65.2%
17,COc1ccc(C/C(C)=C(/c2ccc(OCCN3CCCCCC3)cc2)c2ccc(OC(=O)NCc3ccccc3)cc2)cc1,71.3%
18,O=C(O)C1CN(c2cccc(Cl)c2)N(c2cccc(Cl)c2)C1=O (stereo not given),89%
19,CN(C)c1ccc(/C=C/C(=O)c2ccc(Nc3nc(Nc4ccc(F)cc4)nc(Nc4ccc(Cl)cc4)n3)cc2)cc1,101%
20,COC(=O)c1nc(-c2ccccc2)oc1S(=O)(=O)N1CCC(C(N)=O)CC1,83.6%

# Tested on: UO-31 renal
# Assay: as above
# Conditions: 10 µM unless noted
row,SMILES,growth
1,NC(=O)c1c(NC(=O)c2ccc(Cl)cc2)sc2c1CCC(=O)C2,40.7%
2,Nc1c(C(=O)Nc2cccc3ncccc23)sc2nc3c(cc12)C(=O)CCC3,58.3%
3,CCOC(=O)c1cn2ncnc(Oc3ccc(NC(=O)NC4CC4)c(F)c3)c2c1C,70.6%
4,CCOC(=O)c1c2c(n3c1NCC3)-c1ccccc1C2=O,39.8%
5,CCCC(O)Cn1ncc(C(=O)OCC)c1NC(=O)NCc1cccc(F)c1 (stereo not given),79.3%
6,O=C(CCC(=O)c1nc2ncccc2[nH]1)NN1C(=O)CSC1c1ccc(Cl)cc1 (stereo not given),70.7%
7,COc1ccc2nc(Cl)c(/C=C/C(=O)c3ccc(NC(=O)CSc4nnc(-c5ccc(Cl)c(Cl)c5)n4-c4ccccc4)cc3)cc2c1,79.3%
8,CS(=O)(=O)Nc1cncc(-c2ccc3ncnc(Nc4ccc(F)c(Cl)c4)c3c2)c1,38.1%
9,Cc1ccc(-c2nc(C#N)c(S(=O)(=O)NCCO)o2)cc1,62.1%
10,O=C1OCC2=C1C(c1cccc(C(F)(F)F)c1)c1cc3c(cc1N2CCO)OCO3 (stereo not given),47.3%
11,Cc1[nH]c(C(=O)Nc2cccc(OC3CCNCC3)c2)c(Cl)c1Cl,67.1%
12,O=C1/C(=C/c2ccc(Br)cc2)COc2ccc(O)c(O)c21,-99.2% (active)
13,CCN1C(=S)N(CC)C2C1NC(=S)N2/N=C/C=C/c1ccccc1OC (stereo not given),43.5%
14,COc1cc(-c2nc3occn3c2-c2ccnc(NCCCNS(=O)(=O)c3ccccc3)n2)ccc1F,11.5%
15,O=C(O)c1cccc(N/C=C/C(=O)c2cc3cc(Br)ccc3oc2=O)c1,74.9%
16,N#Cc1c(Nc2ccc(F)cc2)n[nH]c1-c1cccs1,74.1%
17,COc1ccc(C2C(C#N)=C(N)Oc3c2sc2c(Br)cccc32)cc1 (stereo not given),35.9%
18,CCNc1nc(-c2ccc(F)cc2)c(C#N)c(=O)n1C,41.2%
19,CC12CCC(/C(=C/NNc3ccc([N+](=O)[O-])cc3[N+](=O)[O-])C1=O)C2(C)C (stereo not given),55.2%
20,S=c1[nH]c2cc(Cl)ccc2o1,87.9%

row,SMILES,growth
1,COc1cc2c3c(c1O)-c1ccccc1[C@@H]1OC(=O)N(CC2)[C@H]31,88.5%
2,CC(C)CSc1oc(-c2ccccc2)nc1S(=O)(=O)c1ccccc1,75.7%
3,C#CCOc1cccc(-c2ncc3cc(NC(=O)CCl)ccc3n2)c1,50.9%
4,Cn1c(=O)c2c(nc(NC3=NS(=O)(=O)c4ccccc43)n2Cc2ccccc2)n(C)c1=O,81.2%
5,COc1cc2c(c(OC)c1OC)C(=O)CC(c1cccc(NC(=O)c3ccccc3Br)c1)O2 (stereo not given),77.3%
6,CC(C)(CO)N(CCO)CCO,87.4%
7,CC(=O)c1c(Nc2ccc(F)c(F)c2F)[nH]c2c(F)cc(F)cc2c1=O,4.44% (active)
8,C#CCOc1ccc2ncnc(Nc3cccc(NC(=O)CCl)c3)c2c1,59.5%
9,COc1ccc(/C=C/C(=O)c2ccc(NC(=O)CSc3nnc(-c4cc(-c5ccccc5)nc5ccccc45)n3-c3ccccc3)cc2)cc1,100%
10,CCn1cc(C2=C(c3cn(C)c4ncccc34)C(=O)NC2=O)c2cccnc21,50%
11,NNC(=S)N/N=C/c1ccccn1,14.7%
12,Cc1ccc2nc(Cl)c(Cn3nnnc3SCc3ccccc3)cc2c1,69.6%
13,Clc1nn2c(Cn3cnc4c(NCc5ccccc5)ncnc43)nnc2c2ccccc12,21.7%
14,CN(C)c1ccc(/C=C2/C=C(c3ccccc3)OC2=O)cc1,73.7%
15,O=C(CN1C(=O)NC2NC(=O)NC21)N/N=C/c1ccc(Cl)cc1Cl (stereo not given),84.3%
16,COc1cccc(Nc2ccnc3[nH]c4ccc([N+](=O)[O-])cc4c23)c1,44.4%
17,COc1ccc(C/C(C)=C(/c2ccc(OCCN3CCCCCC3)cc2)c2ccc(OC(=O)NCc3ccccc3)cc2)cc1,62.7%
18,O=C(O)C1CN(c2cccc(Cl)c2)N(c2cccc(Cl)c2)C1=O (stereo not given),72.2%
19,CN(C)c1ccc(/C=C/C(=O)c2ccc(Nc3nc(Nc4ccc(F)cc4)nc(Nc4ccc(Cl)cc4)n3)cc2)cc1,59.2%
20,COC(=O)c1nc(-c2ccccc2)oc1S(=O)(=O)N1CCC(C(N)=O)CC1,55.3%
